TROY NFkB inh = inhibitors of TROY-driven NF-kB signaling, primary screen, Q293 LMP1-TROYcd cells, NF-kB luciferase, uHTS; inhibition, % at 10 µM; AID 1347056, 2019; Q293 LMP1-TROYcd NF-kB luciferase reporter, 4 h; 0.98% of 360,000 active;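 active = compounds whose plate-normalised and pattern-corrected inhibition of the luciferase reporter signal at the single screening dose is 50% or more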
CF NFkB inh = inhibitors of PAF-induced NF-kB signaling, primary screen, cell-based, GFP fluorescence, uHTS | 0.86% of 360,000 active | KKLEB NF-kB-GFP reporter, GFP fluorescence overnight | inhibition, % at 5 µM;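 active = at least 50% inhibition at 5 µM, scaled per plate between neutral and stimulator controls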;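 also: PAF is a Pseudomonas aeruginosa culture filtrate used as stimulus; plate controls were PAF-stimulated DMSO wells for no effect and unstimulated DMSO wells for full effect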
TWEAK-Fn14 inh = inhibitors of TWEAK-Fn14 signaling, primary screen, luciferase reporter cells, uHTS; TWEAK-stimulated Fn14 reporter cells, luciferase luminescence, 8 h; 2% of 360,000 active; inhibition, % at 10 µM; AID 1159606, 2016; in the data active = inhibition above about 50%
Peg3 promoter = Peg3 promoter-driven luciferase inhibitors, primary screen, cell-based, HeLa, luciferase luminescence; HeLa PEG-Prom luciferase reporter, overnight; inhibition, % at 20 µM; 1.7% of 360,000 active; AID 588405, 2011;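 active = inhibition of at least 50% at 20 µM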
HIF-2a inh = HIF-2a reporter inhibitors, primary screen, luminescence, 786-0 RCC cells | inhibition, % at 18.8 µM | 0.72% of 360,000 active | 786-0 RCC cells HIF-2a reporter, luciferase luminescence, overnight;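 active = inhibition of the luminescence signal of 40% or more relative to plate controls, in a single-dose primary screen at 18.75 µM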
KKLEB tox = cytotoxicity in KKLEB CF airway cells, primary screen, cytotoxicity control for CF NF-kB inhibitor project, cell-based, uHTS, fluorescence assay plates | 0.36% of 360,000 active | activity change (cytotoxicity), % at 5 µM | KKLEB CF airway cells viability, ATPlite luminescence, overnight; active compounds read low; cells stimulated with P. aeruginosa culture filtrate;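 active = corrected activity change at or below -50% at 5 µM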
* = called active by the depositor. A selection: hits, their analogues and other compounds. The true share with any hit is near 3.9%.

For COC(=O)C1CN(C#N)N(c2ccc(Cl)cc2)C12c1ccccc1-c1ccccc12 (stereo not drawn) the results were TROY NFkB inh 90.0*, CF NFkB inh 96.9*, TWEAK-Fn14 inh 91.8*, Peg3 promoter 108.6*, HIF-2a inh 90.4* and KKLEB tox -102.3*.
Screening C/C=C/CC#N returned TROY NFkB inh -3.5, CF NFkB inh 1.3, TWEAK-Fn14 inh -14.2, Peg3 promoter 2.9, HIF-2a inh -7.5 and KKLEB tox -2.3.
Oc1ccc2c3c1OC1c4[nH]c5ccccc5c4C[C@@]4(O)C(C2)N(CC2CC2)CC[C@]314 (stereo partly drawn) was read as TROY NFkB inh 6.0, CF NFkB inh 3.7, TWEAK-Fn14 inh 3.3, Peg3 promoter -15.5, HIF-2a inh -1.6 and KKLEB tox 10.6.
For O=C(c1ccco1)c1cn(Cc2ccccc2)c2ccccc12 the results were TROY NFkB inh -26.0, CF NFkB inh 14.9, TWEAK-Fn14 inh 101.5*, Peg3 promoter -12.4, HIF-2a inh -33.8 and KKLEB tox -9.0.
For Cc1cccc(C(O)(C(=O)O)c2ccccc2)c1 (stereo not drawn) the results were TROY NFkB inh -5.4, CF NFkB inh 15.2, TWEAK-Fn14 inh 12.7, Peg3 promoter 99.8*, HIF-2a inh 0.0 and KKLEB tox -13.0.
For CCOC(=O)C1(c2ccccc2)CCN(CCC(=O)Nc2cccc(Br)c2)CC1 the results were TROY NFkB inh 0.3, CF NFkB inh -0.4, TWEAK-Fn14 inh -20.8, Peg3 promoter 59.0*, HIF-2a inh 9.5 and KKLEB tox 2.4.
Screening CN(C)C(CNC(=O)Cc1c(Cl)cccc1Cl)c1ccccc1 (stereo not drawn) returned TROY NFkB inh -22.5, CF NFkB inh 3.6, TWEAK-Fn14 inh 0.8, Peg3 promoter 2.1, HIF-2a inh 2.9 and KKLEB tox -11.5.
O=C(O)COc1ccc(Cl)cc1Cl was read as TROY NFkB inh -1.9, CF NFkB inh 9.8, TWEAK-Fn14 inh -11.2, Peg3 promoter -59.3, HIF-2a inh -54.9 and KKLEB tox -15.5.
Screening CCCC1(CCO)C(=O)NC(=S)NC1=O returned TROY NFkB inh 1.0, CF NFkB inh -8.1, TWEAK-Fn14 inh -18.1, Peg3 promoter -1.7, HIF-2a inh 9.4 and KKLEB tox 2.7.
For COC(=O)C1=C(c2ccc(OCc3ccccc3)cc2)C[C@@H]2CC[C@H]1N2C(=O)NCCN1CCOCC1 the results were TROY NFkB inh -4.6, CF NFkB inh -6.0, TWEAK-Fn14 inh 5.1, Peg3 promoter 11.1, HIF-2a inh 0.0 and KKLEB tox -10.1.
For COC(=O)C1=C(c2ccc(OC)c(OC)c2)C[C@@H]2CC[C@H]1N2C(=O)NC1CCCCC1 the results were TROY NFkB inh -6.9, CF NFkB inh -26.3, TWEAK-Fn14 inh 9.8, Peg3 promoter 1.1, HIF-2a inh 13.0 and KKLEB tox -0.1.
CCOc1cc(CNCCc2c[nH]c3ccccc23)cc(Cl)c1OCC was read as TROY NFkB inh 17.2, CF NFkB inh -0.2, TWEAK-Fn14 inh -0.1, Peg3 promoter 94.9*, HIF-2a inh 21.1 and KKLEB tox 0.3.
For COc1ccc(CN2CCN(C(=O)Cc3ccccc3)CC2)c(OC)c1 the results were TROY NFkB inh 2.2, CF NFkB inh 0.0, TWEAK-Fn14 inh -26.9, Peg3 promoter 19.4, HIF-2a inh 8.6 and KKLEB tox 4.2.
CCN(CC)c1ccc(CNCCc2ccc(F)cc2)cc1 was read as TROY NFkB inh -4.7, CF NFkB inh 8.5, TWEAK-Fn14 inh -2.0, Peg3 promoter 63.7*, HIF-2a inh 21.2 and KKLEB tox -8.1.
For C=CCn1c(O)c(/C=N/N2CCCCC2c2cccnc2)c(=O)[nH]c1=S (stereo not drawn) the results were TROY NFkB inh 5.2, CF NFkB inh 11.5, TWEAK-Fn14 inh 9.4, Peg3 promoter 12.9, HIF-2a inh 13.7 and KKLEB tox 2.6.
Cc1ccc2c(C)c3ccc4ccccc4c3c[n+]2c1 was read as TROY NFkB inh -22.5, CF NFkB inh -125.8, TWEAK-Fn14 inh -56.8, Peg3 promoter 55.3*, HIF-2a inh 0.2 and KKLEB tox 6.3.
`CCCCCCOc1ccc(CN2CCN(CCO)CC2)cc1` gave TROY NFkB inh 56.3*, CF NFkB inh -4.0, TWEAK-Fn14 inh 43.3, Peg3 promoter -133.7, HIF-2a inh -100.2 and KKLEB tox -12.7.
`COc1ccc(OC)c(N=Cc2c(O)n(Cc3ccccc3)c(=S)[nH]c2=O)c1` gave TROY NFkB inh -12.4, CF NFkB inh -6.0, TWEAK-Fn14 inh -23.1, Peg3 promoter 3.1, HIF-2a inh -0.4 and KKLEB tox -0.8.
CCOC(=O)c1c(C)n(Cc2ccccc2)c2ccc(OCC(O)CNC(C)(C)C)cc12 (stereo not drawn) was read as TROY NFkB inh -3.5, CF NFkB inh 19.4, TWEAK-Fn14 inh 12.4, Peg3 promoter 5.2, HIF-2a inh 4.2 and KKLEB tox -11.7.
Screening O=C(Nc1cccc(OC(=O)N2CCCCC2)c1)N1CCCCC1 returned TROY NFkB inh 0.8, CF NFkB inh 20.3, TWEAK-Fn14 inh 0.8, Peg3 promoter 10.7, HIF-2a inh 13.8 and KKLEB tox 0.4.
COCCCNP1(=O)OCC(C)([N+](=O)[O-])CO1 (stereo not drawn) was read as TROY NFkB inh 10.8, CF NFkB inh 17.2, TWEAK-Fn14 inh 3.9, Peg3 promoter 2.7, HIF-2a inh 11.2 and KKLEB tox -8.1.
O=c1[nH]c2ccccc2n1C1CCN(C(c2ccccc2)c2nnnn2-c2ccc3c(c2)OCCO3)CC1 (stereo not drawn) was read as TROY NFkB inh 30.1, CF NFkB inh 84.1*, TWEAK-Fn14 inh 52.4*, Peg3 promoter 68.2*, HIF-2a inh -7.6 and KKLEB tox -86.7*.
Screening Cc1ccc(N2C(=O)NC(=O)/C(=C\C=C\c3ccco3)C2=O)cc1C returned TROY NFkB inh 9.6, CF NFkB inh 79.7*, TWEAK-Fn14 inh 14.4, Peg3 promoter 75.9*, HIF-2a inh 75.5* and KKLEB tox -38.1.
CC(=O)OC1CC(OC2C(O)CC(OC3C(O)CC(OC4CCC5(C)C(CCC6C5CCC5(C)C(C7=CC(=O)OC7)CCC65O)C4)OC3C)OC2C)OC(C)C1OC1OC(CO)C(O)C(O)C1O (stereo not drawn) was read as TROY NFkB inh 42.5, CF NFkB inh 82.2*, TWEAK-Fn14 inh 80.5*, Peg3 promoter 107.0*, HIF-2a inh 81.6* and KKLEB tox -58.0*.
CCCCC(CC)COCCCN=Cc1c(O)[nH]c(=S)[nH]c1=O (stereo not drawn) was read as TROY NFkB inh 6.4, CF NFkB inh 26.2, TWEAK-Fn14 inh 59.6*, Peg3 promoter 15.3, HIF-2a inh 25.1 and KKLEB tox 8.4.

From PubChem
